From PubChem BioAssay come the findings set out here.

Active and inactive are the calls of the source.

Tested on in one test: not listed separately
The test is described as follows: modulators of S6 phosphorylation in cells, primary screen, cell-based, A549, cytoblot, luminescence, serum-stimulated (AID 1158).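 Note: serum-stimulated A549 lung adenocarcinoma cells; signal is phosphorylated S6 detected by cytoblot immunostaining with HRP secondary.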 The conditions noted are these: A549 phospho-S6 cytoblot, 5 h, higher = more signal.
Regarding `COc1ccc([Si](C)(C)[C@H]2[C@H](CC(=O)N3Cc4ccccc4C[C@H]3CO)O[C@@]3(C(=O)N(Cc4cccc(N5C(=O)c6cccc7cccc5c67)c4)c4ccccc43)[C@@H]2C)cc1`, the z-score is -0.112. As to `CN1C(=O)C2C(C1=O)C1C=C(c3ccc(CO)cc3)C2C(c2cccs2)N1C` (stereo not given), the z-score is -0.105. Compound `CC(C)CNC(=O)[C@@]1(C)c2ccccc2C(=O)N(Cc2cc(F)cc(C(F)(F)F)c2)[C@H]1c1ccc(CO)cc1` displayed a z-score of 0.0857. The compound `COc1ccc([Si](C)(C)[C@H]2[C@H](CCO)O[C@@]3(C(=O)N(Cc4ccc(N5CCOC5=O)cc4)c4ccccc43)[C@@H]2C)cc1` registered a z-score of 0.419.

Take `CCCC=C(CCC)[C@@H](NC(=O)c1ccco1)c1ccc(C(=O)OC)cc1`: the z-score was -0.277. The compound `CO[C@H]1O[C@H](CO)[C@@H](OC(=O)Nc2ccc(C(F)(F)F)cc2)[C@H](OC(=O)Nc2ccccc2-c2ccccc2)[C@@H]1OC(=O)Nc1ccccc1-c1ccccc1` returned a z-score of 0.672.

In turn, `CC[C@H](C)C(=O)O[C@H]1CC[C@]2(C)C3=C(CCC2C1(C)C)[C@]1(C)CC[C@H]([C@H](C)CCCC(C)C)[C@@]1(C)CC3` (stereo not given in full) gave a z-score of 0.231. Same read-out and setting: to `COCCn1c(C(=O)N2CCCC2)cc2c1C[C@H]1CN(C(=O)c3ccccc3)[C@@](Cc3ccccc3)(C(=O)OC)[C@@H]21` belongs 1.09; to `C[C@]1(C(=O)NCC(F)(F)F)c2ccccc2C(=O)N(Cc2ccc(OC(F)(F)F)cc2)[C@H]1c1ccc(CO)cc1`, -0.32.

In the case of `CN(C)CCCNC(=O)[C@@H]1c2ccccc2C(=O)N(C2Cc3ccccc3C2)[C@H]1c1ccc(CO)cc1`, the z-score was -0.421.

Consider `Cc1c(NC(=O)/C(C#N)=C/c2ccc(Cl)cc2)c(=O)n(-c2ccccc2)n1C`, for which the z-score came to 0.776. For `C=CCC(OC(C)=O)[C@@H]1[C@@H](N(Cc2ccc(-c3ccccc3)cc2)C(=O)c2cccc3ccccc23)c2cc(OCCCO)ccc2N1C(=O)c1ccc2ccccc2c1` (stereo not given in full), the z-score is -0.146. `COCCOC(=O)N1C(=O)[C@@]2(c3ccccc31)[C@H](c1ccc(OCCO)cc1)N1[C@H](c3ccccc3)[C@H](c3ccccc3)OC(=O)[C@H]1[C@@H]2C(=O)N1CCN(c2ncccn2)CC1`: the z-score came out at 0.0018.

Compound `C=C(/C(=C/C[C@@H](OC(C)=O)c1ccccc1OCCO)c1cc(C(=O)OC)ccc1OC)C(C)C` had a z-score of 0.0105.

As for `CCCC[C@H]1OB(O)C[C@H]2C1=C(COC)C[C@H]1C(=O)C=CC(=O)[C@H]12`, the z-score came to 0.0946. Regarding `COc1ccc(NC(=O)O[C@H]2[C@H](OC(=O)Nc3ccc4c(c3)OCO4)[C@H](OC(=O)Nc3ccc4c(c3)OCO4)[C@@H](OC)O[C@@H]2CO)cc1`, the z-score was -0.0897. Same read-out and setting: under `C=CCN1C(=O)[C@]2(O[C@H](CCO)[C@@H]([Si](C)(C)c3ccc(OC)cc3)[C@@H]2C)c2ccccc21` stands -0.613; under `COC(=O)[C@]1(CO)N=C(c2ccc(OCCCO)cc2)O[C@@H]1c1ccccc1CN=[N+]=[N-]`, -0.405; under `COc1cccc(OC)c1C(=O)O[C@H]1[C@@H]2OC(=O)[C@H](Cc3cccc(Br)c3)C/C=C/C[C@@H](Cc3cccc(Br)c3)C(=O)O[C@H]2[C@@H](OC)O[C@@H]1CO`, 0.0487. `COCCOC(=O)N1C(=O)[C@@]2(c3cc(C#CC4(O)CCCCCC4)ccc31)[C@H](C(=O)NC[C@H](O)c1ccccc1)[C@H]1C(=O)O[C@H](c3ccccc3)[C@H](c3ccccc3)N1[C@@H]2c1ccc(O)cc1`: the z-score was determined as 0.632. In the case of `O=C1C2C=CC(C(O)c3ccc([N+](=O)[O-])cc3)N(Nc3ccccc3)C2C(=O)N1c1ccccc1` (stereo not given), the z-score was -1.32. In turn, `C=C(CCCC)C(=O)CC[C@H](OC(C)=O)c1ccccc1OCCO` returned a z-score of 1.68. The compound `C=C(COC)/C(=C/C[C@H](OC(=O)c1ccncc1)c1ccc(OCCO)cc1)c1cc(C(=O)OC)ccc1OC` yielded a z-score of 0.876. Consider `COC(=O)[C@@]1(Cc2ccc(OC)cc2)[C@@H]2[C@@H](CC(=O)[C@H]2CC(=O)C(=O)N2CCCC2)CN1C(=O)c1ccccc1`, for which the z-score was 0.0676. As for `CCOC(=O)C[C@H]1[C@H](OC(=O)c2ccc(-c3ccccc3)cc2)[C@@H](NC(=O)CC(C)C)c2cc(OCCCO)ccc2N1C(=O)Cc1ccc(OC)cc1`, the z-score was -0.0775. `C=CCN1C(=O)[C@]2(O[C@H](CCn3cc([C@H](O)c4ccccc4)nn3)[C@@H]([Si](C)(C)c3ccc(OC)cc3)[C@@H]2C)c2cc(N3C(=O)c4cccc5cccc3c45)ccc21` displayed a z-score of 0.435.

The target in another test is NADPH oxidase 2 (Homo sapiens) (UniProt P04839). The test is described as follows: NOX2-dependent H2O2 signal modulators, primary screen, NOX inhibitor project, cell-based, HEK293-NOX2, PMA-stimulated, Amplex Red fluorescence (AID 1159). Note: test concentration not given here. The conditions noted are these: 45 min, higher = more signal, called active from +8 up or from −8 down.
Chain of NADPH oxidase 2 (Homo sapiens) (P04839 whole entry, looked up): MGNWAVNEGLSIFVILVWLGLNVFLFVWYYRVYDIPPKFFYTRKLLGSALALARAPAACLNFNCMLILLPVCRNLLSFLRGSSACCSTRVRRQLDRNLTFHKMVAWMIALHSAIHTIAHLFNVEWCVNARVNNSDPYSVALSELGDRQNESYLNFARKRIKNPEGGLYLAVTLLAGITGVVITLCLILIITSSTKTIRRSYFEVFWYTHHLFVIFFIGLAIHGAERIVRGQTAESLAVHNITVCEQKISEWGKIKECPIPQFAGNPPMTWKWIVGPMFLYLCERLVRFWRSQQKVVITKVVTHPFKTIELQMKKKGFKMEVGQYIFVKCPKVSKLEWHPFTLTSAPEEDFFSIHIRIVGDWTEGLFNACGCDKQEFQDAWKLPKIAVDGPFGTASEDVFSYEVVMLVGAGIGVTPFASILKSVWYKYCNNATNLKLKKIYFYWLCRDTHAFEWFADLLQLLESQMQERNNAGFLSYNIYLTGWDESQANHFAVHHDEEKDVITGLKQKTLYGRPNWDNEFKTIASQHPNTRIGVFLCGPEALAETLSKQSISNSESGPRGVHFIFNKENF
For the compound `CCCC[C@@H](O)C1=C(COC)Cn2c(=O)n(-c3ccccc3)c(=O)n2[C@H]1CO`, the z-score was -1.55 (inactive). On to `CCN(CC)c1ccc(N2CC=CC34O[C@@H]5C=CCOC(=O)[C@@H]5[C@H]3C(=O)N(CCCO)[C@@H]4C2=O)cc1` (stereo not given in full), for which the z-score is -0.0266 (inactive).

Consider `COCCOC(=O)N1C(=O)[C@@]2(c3cc(C#CCC(C(=O)OC)C(=O)OC)ccc31)[C@H](c1ccc(OCCO)cc1)N1[C@H](c3ccccc3)[C@H](c3ccccc3)OC(=O)[C@H]1[C@@H]2C(=O)N1CCCCCCC1`, for which the z-score was 2.05 (inactive). On the same count and under the same terms, to `CCOC(=O)C1=CC[C@@H](c2ccc(F)cc2)N(S(=O)(=O)c2ccc(C)cc2)[C@H]1c1ccc([N+](=O)[O-])cc1` belongs 1.36 (inactive); to `COC(=O)c1c(CC[C@@H](CO)NC(=O)N[C@@H](Cc2ccccc2)Cn2cc(-c3cncn3C)nn2)oc(C(C)=O)c1C(=O)OC`, -5.64 (inactive). `O=C(NCCO)C1=C[C@H](Oc2ccccc2I)[C@@H](O)[C@H](NCc2ccc(F)cc2)C1`: the z-score is 0.71 (inactive).

Consider `CCCCN1CC=CC23O[C@@H]4/C=C\CCC(C)OC(=O)C4[C@H]2C(=O)N(C(C)CO)[C@@H]3C1=O` (stereo not given in full), for which the z-score was 0.809 (inactive). `CC(C)C[C@@H]1NC(=O)C([C@@H](C)OCc2ccccc2)NC(=O)[C@@]23C(=O)N[C@@H](Cc4ccccc4)C2[C@H](C)[C@@]2(C)O[C@H]2C3/C=C/CC/C=C/CNC1=O` (stereo not given in full): the z-score is 0.681 (inactive).

In the case of `COCCOC(=O)N1C(=O)[C@@]2(c3cc(C#CCCO)ccc31)[C@H](C(=O)N1CCc3cc(OC)c(OC)cc3C1)[C@H]1C(=O)O[C@H](c3ccccc3)[C@H](c3ccccc3)N1[C@@H]2c1ccccc1OCCO`, the z-score was 1.72 (inactive). For the compound `COc1ccc([Si](C)(C)[C@H]2[C@H](CC(=O)N3Cc4ccccc4C[C@H]3CO)O[C@@]3(C(=O)N(Cc4cccc(N5C(=O)c6cccc7cccc5c67)c4)c4ccccc43)[C@@H]2C)cc1`, the z-score is -1.79 (inactive). On the same count and under the same terms, under `CN1C(=O)C2C(C1=O)C1C=C(c3ccc(CO)cc3)C2C(c2cccs2)N1C` (stereo not given) stands 0.158 (inactive). In the case of `CC(C)CNC(=O)[C@@]1(C)c2ccccc2C(=O)N(Cc2cc(F)cc(C(F)(F)F)c2)[C@H]1c1ccc(CO)cc1`, the z-score is -0.152 (inactive). Same read-out and setting: to `COc1ccc([Si](C)(C)[C@H]2[C@H](CCO)O[C@@]3(C(=O)N(Cc4ccc(N5CCOC5=O)cc4)c4ccccc43)[C@@H]2C)cc1` belongs -0.372 (inactive); to `CCCC=C(CCC)[C@@H](NC(=O)c1ccco1)c1ccc(C(=O)OC)cc1`, -0.0272 (inactive); to `CO[C@H]1O[C@H](CO)[C@@H](OC(=O)Nc2ccc(C(F)(F)F)cc2)[C@H](OC(=O)Nc2ccccc2-c2ccccc2)[C@@H]1OC(=O)Nc1ccccc1-c1ccccc1`, -0.803 (inactive). As for `CC[C@H](C)C(=O)O[C@H]1CC[C@]2(C)C3=C(CCC2C1(C)C)[C@]1(C)CC[C@H]([C@H](C)CCCC(C)C)[C@@]1(C)CC3` (stereo not given in full), the z-score was -0.371 (inactive).

For `COCCn1c(C(=O)N2CCCC2)cc2c1C[C@H]1CN(C(=O)c3ccccc3)[C@@](Cc3ccccc3)(C(=O)OC)[C@@H]21`, the z-score was 0.582 (inactive). Consider `C[C@]1(C(=O)NCC(F)(F)F)c2ccccc2C(=O)N(Cc2ccc(OC(F)(F)F)cc2)[C@H]1c1ccc(CO)cc1`, for which the z-score is 1.45 (inactive).

For `CN(C)CCCNC(=O)[C@@H]1c2ccccc2C(=O)N(C2Cc3ccccc3C2)[C@H]1c1ccc(CO)cc1`, the z-score was 0.498 (inactive). Consider `Cc1c(NC(=O)/C(C#N)=C/c2ccc(Cl)cc2)c(=O)n(-c2ccccc2)n1C`, for which the z-score is -2.29 (inactive). For `C=CCC(OC(C)=O)[C@@H]1[C@@H](N(Cc2ccc(-c3ccccc3)cc2)C(=O)c2cccc3ccccc23)c2cc(OCCCO)ccc2N1C(=O)c1ccc2ccccc2c1` (stereo not given in full), the z-score was -0.634 (inactive). As for `COCCOC(=O)N1C(=O)[C@@]2(c3ccccc31)[C@H](c1ccc(OCCO)cc1)N1[C@H](c3ccccc3)[C@H](c3ccccc3)OC(=O)[C@H]1[C@@H]2C(=O)N1CCN(c2ncccn2)CC1`, the z-score is 1.19 (inactive). Turning to `C=C(/C(=C/C[C@@H](OC(C)=O)c1ccccc1OCCO)c1cc(C(=O)OC)ccc1OC)C(C)C`, the z-score was 1.58 (inactive). On to `CCCC[C@H]1OB(O)C[C@H]2C1=C(COC)C[C@H]1C(=O)C=CC(=O)[C@H]12`, for which the z-score was -0.235 (inactive). As for `COc1ccc(NC(=O)O[C@H]2[C@H](OC(=O)Nc3ccc4c(c3)OCO4)[C@H](OC(=O)Nc3ccc4c(c3)OCO4)[C@@H](OC)O[C@@H]2CO)cc1`, the z-score is -1.54 (inactive). Turning to `C=CCN1C(=O)[C@]2(O[C@H](CCO)[C@@H]([Si](C)(C)c3ccc(OC)cc3)[C@@H]2C)c2ccccc21`, the z-score is -0.536 (inactive).

For `COC(=O)[C@]1(CO)N=C(c2ccc(OCCCO)cc2)O[C@@H]1c1ccccc1CN=[N+]=[N-]`, the z-score is -0.259 (inactive). Still for that read-out and setting: to `COc1cccc(OC)c1C(=O)O[C@H]1[C@@H]2OC(=O)[C@H](Cc3cccc(Br)c3)C/C=C/C[C@@H](Cc3cccc(Br)c3)C(=O)O[C@H]2[C@@H](OC)O[C@@H]1CO` belongs -0.443 (inactive). As for `COCCOC(=O)N1C(=O)[C@@]2(c3cc(C#CC4(O)CCCCCC4)ccc31)[C@H](C(=O)NC[C@H](O)c1ccccc1)[C@H]1C(=O)O[C@H](c3ccccc3)[C@H](c3ccccc3)N1[C@@H]2c1ccc(O)cc1`, the z-score is 1.39 (inactive).
